Laboratory results: ChEMBL document CHEMBL3988442, “University of Dundee, Small-Polar-MMV Screening Library” (2021)
For some assays here: Measured potencies and affinities stand elsewhere.

How the values were obtained:
Set-up in all cases: scale not given: direction of the effect not stated beside the values
[1] = target: Protein translocase subunit SecA (Escherichia coli (strain K12)) (UniProt P10408); assay: Assay to Identify E. coli SecA ATPase Inhibitors; type: functional; details: 30 µM
[2] = target: T1, Ubiquitin-activating enzyme e1, putative (Leishmania donovani (strain BPK282A1)) (UniProt E9BSI1); assay: Leishmania donovani Ubiquitin Activating Enzyme (LdE1); type: functional; details: 30 µM
T1 sequence (whole entry): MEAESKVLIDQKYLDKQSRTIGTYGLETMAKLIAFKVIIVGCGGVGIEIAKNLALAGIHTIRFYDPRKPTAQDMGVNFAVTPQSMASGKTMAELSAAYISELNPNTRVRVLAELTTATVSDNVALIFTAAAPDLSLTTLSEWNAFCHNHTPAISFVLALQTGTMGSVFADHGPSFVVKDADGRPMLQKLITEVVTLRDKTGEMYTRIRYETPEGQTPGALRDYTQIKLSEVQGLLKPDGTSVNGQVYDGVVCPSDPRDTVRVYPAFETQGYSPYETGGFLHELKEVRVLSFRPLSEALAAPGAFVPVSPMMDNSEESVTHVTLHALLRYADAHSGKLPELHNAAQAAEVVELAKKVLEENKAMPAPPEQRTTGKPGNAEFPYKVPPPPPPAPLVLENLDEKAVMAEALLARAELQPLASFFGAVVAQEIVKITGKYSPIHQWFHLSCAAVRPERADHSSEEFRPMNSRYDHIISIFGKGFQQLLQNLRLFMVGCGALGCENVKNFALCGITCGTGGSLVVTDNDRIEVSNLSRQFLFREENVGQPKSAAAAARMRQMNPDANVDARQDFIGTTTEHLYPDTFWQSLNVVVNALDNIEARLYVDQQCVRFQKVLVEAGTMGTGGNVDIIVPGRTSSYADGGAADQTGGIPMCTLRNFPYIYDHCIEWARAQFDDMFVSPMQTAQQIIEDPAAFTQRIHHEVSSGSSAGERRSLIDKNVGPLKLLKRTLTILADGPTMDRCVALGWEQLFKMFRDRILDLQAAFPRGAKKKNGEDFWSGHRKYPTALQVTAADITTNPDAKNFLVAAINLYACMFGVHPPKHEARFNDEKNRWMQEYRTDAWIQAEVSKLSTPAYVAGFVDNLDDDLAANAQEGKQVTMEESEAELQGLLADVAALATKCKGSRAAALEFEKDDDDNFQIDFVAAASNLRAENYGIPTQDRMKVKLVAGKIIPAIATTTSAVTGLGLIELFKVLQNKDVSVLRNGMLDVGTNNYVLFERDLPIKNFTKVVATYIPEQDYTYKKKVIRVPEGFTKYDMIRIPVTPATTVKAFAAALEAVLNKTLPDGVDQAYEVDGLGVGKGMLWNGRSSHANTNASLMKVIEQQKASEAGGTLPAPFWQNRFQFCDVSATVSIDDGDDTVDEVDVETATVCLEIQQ

[3] = target: Sialic acid-binding Ig-like lectin 9 (Homo sapiens) (UniProt Q9Y336); assay: Hs-Siglec9 ALPHAscreen SOP 20170721; details: 10 µM
[4] = system: Trypanosoma cruzi; assay: Trypanosoma cruzi phosphomannomutase and mannose-1-phosphate guanylyltransferase assay; type: functional; details: 10 µM
[5] = target: T2, Arginase-2, mitochondrial (Homo sapiens) (UniProt P78540); assay: in vitro enzyme assay to detect the production of urea directly proportional to the activity of Arginase II; type: functional; details: 33.3 µM; also: in the data most compounds retested in dose-response had high values
T2 sequence (whole entry): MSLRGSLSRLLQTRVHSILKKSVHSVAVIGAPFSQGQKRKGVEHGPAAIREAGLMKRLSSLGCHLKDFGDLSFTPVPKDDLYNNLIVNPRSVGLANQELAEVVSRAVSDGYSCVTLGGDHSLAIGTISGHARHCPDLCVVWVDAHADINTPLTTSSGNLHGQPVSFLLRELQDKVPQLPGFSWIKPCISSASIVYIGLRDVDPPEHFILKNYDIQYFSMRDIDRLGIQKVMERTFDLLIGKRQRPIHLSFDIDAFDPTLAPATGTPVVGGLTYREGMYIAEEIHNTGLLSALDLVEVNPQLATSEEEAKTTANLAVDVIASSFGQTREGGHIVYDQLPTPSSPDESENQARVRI

[6] = target: T3, Proteasome subunit beta (Trypanosoma cruzi) (UniProt O96673); assay: Trypanosoma cruzi proteasome chymotrypsin-like activity (TcProtChymo) assay.; also: in the data most compounds retested in dose-response had high values; type: functional; details: 9.37 µM
T3 sequence (whole entry): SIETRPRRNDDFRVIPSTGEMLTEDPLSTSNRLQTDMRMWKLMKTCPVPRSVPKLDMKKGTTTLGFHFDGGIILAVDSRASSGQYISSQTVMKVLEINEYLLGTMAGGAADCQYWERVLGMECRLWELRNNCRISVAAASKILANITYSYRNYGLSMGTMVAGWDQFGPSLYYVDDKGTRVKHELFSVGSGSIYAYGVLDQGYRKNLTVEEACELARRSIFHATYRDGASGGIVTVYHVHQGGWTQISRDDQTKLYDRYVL

[7] = species on record: Homo sapiens; assay: To identify inhibition of the IFN signalling (Jak-Stat) pathway via expression of an eGFP reporter gene under the control of an IFN-stimulated response element (ISRE) containing MxA promoter.; type: functional; details: 30 µM
[8] = target: T4, Tyrosyl-tRNA synthetase, putative (Trypanosoma cruzi (strain CL Brener)) (UniProt Q4DSP6); assay: Trypanosoma cruzi tyrosyl tRNA synthetase (TcYRS) _High Tyrosine SOP; type: functional; details: 30 µM; also: in the data most compounds retested in dose-response had high values
T4 sequence (whole entry): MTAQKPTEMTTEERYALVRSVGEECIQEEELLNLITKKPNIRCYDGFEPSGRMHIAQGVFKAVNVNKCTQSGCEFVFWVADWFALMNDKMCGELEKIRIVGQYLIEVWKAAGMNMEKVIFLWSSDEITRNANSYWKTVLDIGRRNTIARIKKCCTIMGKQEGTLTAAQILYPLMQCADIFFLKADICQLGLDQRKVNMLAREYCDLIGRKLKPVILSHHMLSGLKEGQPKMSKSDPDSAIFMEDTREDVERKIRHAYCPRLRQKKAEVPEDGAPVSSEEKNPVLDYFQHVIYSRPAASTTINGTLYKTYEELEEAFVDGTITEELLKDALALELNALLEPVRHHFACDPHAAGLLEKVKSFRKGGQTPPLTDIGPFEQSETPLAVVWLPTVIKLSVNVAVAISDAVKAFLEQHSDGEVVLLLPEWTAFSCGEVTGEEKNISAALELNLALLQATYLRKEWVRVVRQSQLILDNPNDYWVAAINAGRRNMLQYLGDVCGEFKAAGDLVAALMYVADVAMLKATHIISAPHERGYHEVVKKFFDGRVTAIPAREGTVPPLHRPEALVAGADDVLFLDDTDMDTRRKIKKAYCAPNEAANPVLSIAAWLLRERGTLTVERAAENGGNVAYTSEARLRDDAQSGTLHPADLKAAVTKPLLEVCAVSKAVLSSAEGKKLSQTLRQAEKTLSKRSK

[9] = target: T4, Tyrosyl-tRNA synthetase, putative (Trypanosoma cruzi (strain CL Brener)); assay: Trypanosoma cruzi tyrosyl tRNA synthetase (TcYRS) SOP; type: functional; details: 30 µM
[10] = target: Chromo domain-containing protein 1 (Saccharomyces cerevisiae (strain ATCC 204508 / S288c) (Baker's yeast)) (UniProt P32657); assay: ScCHD-1 Enzyme Inhibition Assay; type: functional; details: 30 µM; also: in the data most compounds retested in dose-response had high values
Chromo domain-containing protein 1 (Saccharomyces cerevisiae (strain ATCC 204508 / S288c) (Baker's yeast)), sequence (P32657 whole entry, the tested form may be a part): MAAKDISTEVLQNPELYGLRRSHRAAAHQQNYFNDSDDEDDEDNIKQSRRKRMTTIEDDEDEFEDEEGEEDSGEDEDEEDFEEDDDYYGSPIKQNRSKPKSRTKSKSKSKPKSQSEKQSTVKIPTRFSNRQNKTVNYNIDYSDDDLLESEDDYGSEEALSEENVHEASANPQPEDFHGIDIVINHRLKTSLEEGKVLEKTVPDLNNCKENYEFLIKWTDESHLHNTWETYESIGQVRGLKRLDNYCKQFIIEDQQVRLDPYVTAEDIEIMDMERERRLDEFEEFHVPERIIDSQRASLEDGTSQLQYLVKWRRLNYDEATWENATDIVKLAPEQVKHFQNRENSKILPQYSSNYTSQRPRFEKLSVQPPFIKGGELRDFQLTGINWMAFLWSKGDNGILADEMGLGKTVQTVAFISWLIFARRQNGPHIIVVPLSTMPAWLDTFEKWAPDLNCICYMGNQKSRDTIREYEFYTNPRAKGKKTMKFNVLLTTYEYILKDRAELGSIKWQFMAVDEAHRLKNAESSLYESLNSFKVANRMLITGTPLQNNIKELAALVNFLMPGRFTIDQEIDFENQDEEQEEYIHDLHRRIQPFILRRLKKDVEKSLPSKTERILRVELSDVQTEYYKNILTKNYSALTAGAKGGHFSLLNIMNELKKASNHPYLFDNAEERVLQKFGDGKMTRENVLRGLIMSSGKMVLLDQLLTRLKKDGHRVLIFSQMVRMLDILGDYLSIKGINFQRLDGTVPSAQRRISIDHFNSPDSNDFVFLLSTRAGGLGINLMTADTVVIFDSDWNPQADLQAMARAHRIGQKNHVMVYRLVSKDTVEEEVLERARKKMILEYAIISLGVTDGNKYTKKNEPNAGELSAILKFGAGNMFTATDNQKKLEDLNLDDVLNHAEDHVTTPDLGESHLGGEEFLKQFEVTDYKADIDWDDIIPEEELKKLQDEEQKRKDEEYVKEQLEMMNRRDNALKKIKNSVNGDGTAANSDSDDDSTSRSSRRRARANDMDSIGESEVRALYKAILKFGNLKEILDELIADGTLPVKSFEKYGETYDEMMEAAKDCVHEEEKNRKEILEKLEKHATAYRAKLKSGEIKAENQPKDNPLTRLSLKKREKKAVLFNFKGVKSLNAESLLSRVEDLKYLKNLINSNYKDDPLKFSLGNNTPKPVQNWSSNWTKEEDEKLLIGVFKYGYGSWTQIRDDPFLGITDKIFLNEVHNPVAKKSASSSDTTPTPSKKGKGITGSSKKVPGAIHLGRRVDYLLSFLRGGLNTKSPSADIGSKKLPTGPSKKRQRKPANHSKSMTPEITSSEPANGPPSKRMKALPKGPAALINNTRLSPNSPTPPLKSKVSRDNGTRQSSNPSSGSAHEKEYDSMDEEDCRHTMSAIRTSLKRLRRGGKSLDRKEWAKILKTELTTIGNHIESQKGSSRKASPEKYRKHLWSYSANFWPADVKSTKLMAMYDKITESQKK

Protein translocase subunit SecA (Escherichia coli (strain K12)), sequence (P10408 whole entry): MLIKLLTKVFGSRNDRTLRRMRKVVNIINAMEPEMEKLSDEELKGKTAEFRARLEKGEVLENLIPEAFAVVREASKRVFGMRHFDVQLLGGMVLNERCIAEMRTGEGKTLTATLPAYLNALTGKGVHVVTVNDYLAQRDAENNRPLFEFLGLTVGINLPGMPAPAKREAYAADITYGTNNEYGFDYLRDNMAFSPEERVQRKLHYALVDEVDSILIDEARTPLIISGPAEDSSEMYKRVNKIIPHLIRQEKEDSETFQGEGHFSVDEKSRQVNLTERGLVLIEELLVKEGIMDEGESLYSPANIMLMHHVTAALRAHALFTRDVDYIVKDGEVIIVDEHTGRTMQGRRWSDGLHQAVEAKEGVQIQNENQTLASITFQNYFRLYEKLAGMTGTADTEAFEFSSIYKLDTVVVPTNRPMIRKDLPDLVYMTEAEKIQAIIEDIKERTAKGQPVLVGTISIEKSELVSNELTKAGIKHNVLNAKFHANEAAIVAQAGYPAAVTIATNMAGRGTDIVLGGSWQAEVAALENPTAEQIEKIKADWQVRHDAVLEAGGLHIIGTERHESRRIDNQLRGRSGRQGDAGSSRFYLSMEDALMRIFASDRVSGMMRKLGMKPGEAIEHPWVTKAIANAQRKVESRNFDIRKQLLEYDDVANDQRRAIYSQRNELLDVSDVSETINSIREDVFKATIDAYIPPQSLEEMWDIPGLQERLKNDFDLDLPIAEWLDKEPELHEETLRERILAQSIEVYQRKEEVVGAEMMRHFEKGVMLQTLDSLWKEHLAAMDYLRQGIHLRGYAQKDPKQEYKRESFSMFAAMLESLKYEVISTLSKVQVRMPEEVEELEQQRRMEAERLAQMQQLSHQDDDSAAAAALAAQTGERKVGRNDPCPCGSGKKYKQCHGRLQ
Sialic acid-binding Ig-like lectin 9 (Homo sapiens), sequence (Q9Y336 whole entry): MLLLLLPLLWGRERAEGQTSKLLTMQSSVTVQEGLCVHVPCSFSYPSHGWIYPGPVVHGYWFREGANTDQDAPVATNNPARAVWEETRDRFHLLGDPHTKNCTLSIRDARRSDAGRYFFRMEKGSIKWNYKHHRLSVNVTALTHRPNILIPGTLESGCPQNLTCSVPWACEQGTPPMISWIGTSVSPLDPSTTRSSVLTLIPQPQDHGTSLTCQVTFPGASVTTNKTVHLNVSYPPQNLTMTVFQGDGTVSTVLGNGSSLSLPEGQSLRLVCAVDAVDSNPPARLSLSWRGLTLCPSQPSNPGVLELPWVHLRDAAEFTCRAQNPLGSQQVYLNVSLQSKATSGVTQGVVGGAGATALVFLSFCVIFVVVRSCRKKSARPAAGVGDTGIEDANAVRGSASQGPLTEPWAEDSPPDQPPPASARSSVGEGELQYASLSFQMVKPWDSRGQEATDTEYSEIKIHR

Structure (SMILES) | Percent Effect [1] [%] | Percent Effect [2] [%] | Percent Effect [3] [%] | Percent Effect [4] [%] | Percent Effect [5] [%] | Percent Effect [6] [%] | Percent Effect [7] [%] | Percent Effect [8] [%] | Percent Effect [9] [%] | Percent Effect [10] [%]
CC(C)N(C)C(=O)CN1CCCC(c2ccc(C(=O)O)cc2)C1 (stereo not given) | -2.28 | 18.9 | -0.275 | 0.485 | -66.1 | 12.3 | 29.1 | 5.85 | 19.5 | -6.15
Cn1cc(CN2CCCN(C(=O)c3cc[nH]n3)CC2)cn1 | -1.81 | 5.13 | -4.2 | 4.22 | -0.41 | -6.57 | 23.7 | 0.478 | 13.2 | -1.64
O=c1[nH][nH]cc1-c1ccnc(NCCN2CCCC2)n1 | 3.78 | 10.7 | -2.82 | -4.82 | -8.87 | 7.38 | 13.2 | -4.74 | -5.13 | -14.5
Cc1c(CN2CCCC(c3[nH]ncc3S(C)(=O)=O)C2)cnn1C (stereo not given) | -2.55 | 22.7 | -0.226 | 3.94 | -5.75 | 12.5 | 11.7 | 3.17 | 17.5 | -24.1
CCn1cc2c(n1)C(COC)CN(C(=O)COc1ccccc1C)C2 (stereo not given) | -5.08 | -3.9 | 1.02 | -5.16 | -13.4 | 11 | 4.86 | 2.63 | 5.13 | 2.06
Cc1cnn(C2CCCN(C(=O)c3sccc3-n3cnnn3)C2)c1 (stereo not given) | -2 | 7.69 | -3.12 | -5.54 | 2.46 | 7.93 | 33.8 | 5.26 | 10.8 | 3.04
CCC(=O)N1CCC(O)(c2ncc(OC)nc2OC)CC1 | -1.18 | 9.33 | 3.93 | -3.55 | 3.1 | 9.03 | 8.31 | 5.29 | 7.5 | -17.1
Cc1nn(C)c(N(C)C)c1CNC(C)COc1cccc(F)c1 (stereo not given) | -4.28 | -5.2 | -1.85 | -6.16 | -2.66 | 5.26 | 9.12 | -3.92 | -4.71 | -2.29
